IL-1B inflam inh: inflammasome signaling inhibition, IL-1 beta readout | THP-1 LPS/ATP IL-1B secretion, AlphaLISA, 16 h; stronger effect = lower value | activity change, % at 57.5 µM | 4.7% of 360,000 active; in the data active = activity change below about -50%; inconclusive = mostly about -30% to -49%; also: % is scaled to controls: 0 for no effect and ±100 for the full control effect
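THP-1 cells pretreated 1 hr with compounds (up to 57.5 uM final), then stimulated with LPS (250 ng/mL final) plus ATP (1.25 mM final); secreted IL-1B measured by AlphaLISA after 16 hr, decreased signal indicating inhibition.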
TDP1 cell CPT: DT40-hTDP1 cell growth loss with CPT. Potency, µM (top dose mostly 46.2 µM), for the others: at the highest dose activity change, negative = growth inhibition, most hits filed as inhibitors. 12% of 420,000 active. chicken DT40 Tdp1-/-;hTDP1 cells + 20 nM CPT, ATP luminescence, 48 h; also: potency is read from the fitted curve at half-maximal effect; % is scaled to controls: 0 for no effect and ±100 for the full control effect; nearly all actives have a fitted effect of over 55% in size
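Cell growth measured by CellTiter-Glo luminescence after a minimum 48 h, 37 C compound exposure with 20 nM CPT in Tdp1-knockout DT40 cells stably expressing hTDP1, seeded 400/well; qHTS titration format.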
DT40 TDP1 no CPT: qHTS for Inhibitors of human tyrosyl-DNA phosphodiesterase 1 (TDP1): qHTS in cells in absence of CPT; AID 686978, 2013; Potency, µM (top dose mostly 46.2 µM), inactives show at the top dose activity change, negative = growth inhibition, most hits filed as inhibitors; 15% of 420,000 active; DT40 Tdp1-/- hTDP1 cells, no CPT, ATP luminescence, 48 h; also: potency is read from the fitted curve at half-maximal effect; % is scaled to controls: 0 for no effect and ±100 for the full control effect; nearly all actives have a fitted effect of over 55% in size
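Luminescent ATP content (CellTiter-Glo) served as the growth readout. Knockout chicken DT40 cells expressing human TDP1 were exposed to compounds without camptothecin for a minimum 48 hr at 37 °C.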
HepG2 viability: counter-screen for TGF-b inhibitors: cytotoxicity in HepG2 cells | HepG2 CAGA-GFP viability, ATP luminescence, 18 h | Potency, µM (titrated, usually from 46.1 µM), without a hit: top-dose activity change, negative = cytotoxicity, hits mostly cytotoxic | 0.76% of 410,000 active | AID 588856; also: potency is read from the fitted curve at half-maximal effect
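CellTiter-Glo luminescence gave cytotoxicity after 18 hours at 37 degrees C. The cells were HepG2 CAGA-GFP in 1% FBS DMEM, stimulated with 500 pg/mL TGF-beta after compound addition. %Activity was normalised to no-cell wells (complete cell-killing) and DMSO (no toxicity), and curves were fitted and classified.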
TGFb inhibitor: TGF-b pathway inhibition | HepG2 CAGA-GFP TGF-b/SMAD3 reporter, GFP fluorescence, 18 h; TGF-beta stimulated, 500 pg/mL final | Potency, µM (series often up to 46.1 µM), inactives show at the highest dose activity, negative = inhibition, hits mostly inhibitors | 1.2% of 410,000 active | AID 588855; also: potency is read from the fitted curve at half-maximal effect; % is scaled to controls: 0 for no effect and ±100 for the full control effect; nearly all actives have a fitted effect of over 65% in size
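Using HEPG2 CAGA-GFP reporter cells at 1000 cells/well, we pinned test compounds, stimulated with recombinant TGF-beta (500 pg/mL final) and measured total well GFP after 18 h.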
TDP1 inh: inhibitors of human tyrosyl-DNA phosphodiesterase TDP1; Potency, µM (doses to about 130 µM), without a hit: at the highest dose activity change, negative = inhibition, actives largely listed as inhibitors; recombinant TDP1, AlphaScreen DNA substrate cleavage; Q9NUW8; 0.28% of 350,000 active; also: potency is read from the fitted curve at half-maximal effect; % is scaled to controls: 0 for no effect and ±100 for the full control effect; nearly all actives have a fitted effect of over 40% in size
Target sequence (Q9NUW8 whole entry, looked up): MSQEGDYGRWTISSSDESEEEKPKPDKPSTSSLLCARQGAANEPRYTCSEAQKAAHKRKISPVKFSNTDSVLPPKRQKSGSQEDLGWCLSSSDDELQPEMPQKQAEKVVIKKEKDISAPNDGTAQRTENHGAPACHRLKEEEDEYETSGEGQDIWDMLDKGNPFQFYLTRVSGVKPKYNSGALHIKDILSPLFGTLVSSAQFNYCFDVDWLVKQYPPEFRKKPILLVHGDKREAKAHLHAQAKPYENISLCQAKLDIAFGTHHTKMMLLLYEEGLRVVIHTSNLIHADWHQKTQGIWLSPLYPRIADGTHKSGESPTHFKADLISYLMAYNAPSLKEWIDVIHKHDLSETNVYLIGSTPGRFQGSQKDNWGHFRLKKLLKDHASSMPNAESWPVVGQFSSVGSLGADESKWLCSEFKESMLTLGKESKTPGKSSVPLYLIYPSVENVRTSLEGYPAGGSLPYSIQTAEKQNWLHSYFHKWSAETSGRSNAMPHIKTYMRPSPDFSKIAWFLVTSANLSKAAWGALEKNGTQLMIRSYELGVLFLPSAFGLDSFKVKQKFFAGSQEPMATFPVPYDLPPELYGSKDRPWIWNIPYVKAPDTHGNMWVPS
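Enzyme-compound mixtures sat 15 min at room temperature, followed by a 5 min reaction with 15 nM final substrate and 10 min with AlphaScreen beads. Recombinant human Tdp1 was used at 1 nM final.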
Active calls of the source: *; ? = inconclusive; / = no result given; [ ] = another dose, or the depositor's remark. An excerpt weighted towards active compounds, which were near 18% of everything screened. Unless noted, calls follow the shape of the dose curve; as a rule, active = well fitted curve in the direction sought with a large enough effect; inconclusive = small, poorly fitted or top-dose-only effect, or another doubt; inactive = no such curve, though single readings can be large; an effect the other way counts as inactive or inconclusive.

SMILES | IL-1B inflam inh | TDP1 cell CPT | DT40 TDP1 no CPT | HepG2 viability | TGFb inhibitor | TDP1 inh
COc1ccc(N(CC(=O)NCc2ccccc2C)S(=O)(=O)c2ccccc2[N+](=O)[O-])c(OC)c1 | -27 | ? | ? | -13% | ? | -2%
Cc1cccc(C)c1Nc1c(-c2ccc(N3CCOCC3)cc2)nc2cnccn12 | 3 | ? | 18µM* | -2% | -5% | 5%
COc1ccc(C(=O)n2nc(-c3ccco3)nc2SC)cc1OC | 8 | ? | ? | -32% | 2% | -4%
CCCNC(=O)C1(C)CCCN(C(=O)c2cc(C)n(C(C)(C)C)n2)C1 (centres undefined) | 27 | ? | ? | 1% | 2% | /
Cc1ccc(NC(=O)CN(C)C(=O)c2cccnc2Nc2cccc(C(F)(F)F)c2)cc1 | -79* | ? | ? | -97% | ? | 1%
O=C(c1ccncc1)N1N=C(c2ccc(Cl)cc2)CC1c1ccccc1O (centres undefined) | ? | ? | ? | 1% | -8% | 0%
CCCN1C(=O)C(O)(CC(=O)c2ccc(OC)c(OC)c2)c2ccccc21 (centres undefined) | / | ? | 16µM* | -15% | 3% | /
CCCCc1c(O)nc(SCC(=O)N2CCOCC2)n(-c2ccccc2OC)c1=O | -8 | -4% | -10% | 1% | -2% | 12%
O=C(C[n+]1cc(Br)cc2ccccc21)c1ccccc1 | 26 | 18µM* | 18µM* | -34% | ? | 6%
CCN(CC)CC(=O)Nc1sc(C)cc1C(=O)c1ccccc1 | -23 | ? | ? | -9% | 2% | /
Cc1c(C(=O)NCc2ccccc2CN2CCCC2)oc2ccc(F)cc12 | -1 | 21µM* | ? | -18% | 9% | 1%
Cn1c(C(=O)N2CCCC(C(=O)NCCCc3ccccc3)C2)cc2sccc21 (centres undefined) | -10 | 18µM* | 10µM* | -22% | ? | 7%
COc1ccc(OC)c(NC(=O)C2(C)CCN2CCc2ccccc2)c1 (centres undefined) | 16 | 23µM* | 16µM* | -22% | -20% | /
CCOC(=O)c1c(C)[nH]c(C(=O)OCC(=O)Nc2ccc(Cl)cn2)c1C | 33 | -1% | -2% | -8% | -32% | -3%
CCCCN(CCCC)C(=O)CSc1nnc2n(C)c(=O)c3c4c(sc3n12)CCCC4 | 9 | ? | 23µM* | 16% | -6% | -6%[56.1 µM]
CC(C)(C)c1ccc(OCC(=O)O/N=C(\N)c2ccncc2)cc1 | 14 | -25% | -21% | -37% | ? | /
Cn1c(=O)c(-c2ccc(Cl)cc2)nc2cnc(N3CCOCC3)nc21 | / | 4% | 1% | / | / | /
COc1ccc(N2CCN(C(=O)c3ccc(Cl)c(S(=O)(=O)N4CCCC4)c3)CC2)cc1 | 8 | ? | ? | -18% | 8% | 4%
COc1ccc(-c2cn3nc(SCC(=O)NC4CCCCC4)ccc3n2)cc1 | 25 | 0% | -26% | 10% | 8% | 0%
COc1ccccc1C(=O)ON=C1c2ccccc2-c2ccccc21 | -11 | -27% | 23µM* | 1% | ? | -5%
COc1ccc(C(=O)Nc2nc(C)c(C)s2)cc1OC | -7 | ? | ? | -26% | 2% | 3%
CC1=NN(c2nc3ccccc3[nH]2)C(=O)/C1=C/N(C)C | 16 | 4.6µM* | ? | 1.6µM* | 8% | 8%
COc1ccc(CSc2n[nH]c(=O)[nH]c2=O)cc1 | 21 | -2% | -19% | -11% | -1% | /
CCOC(=O)N1CCC(N2Cc3cccc(C(=O)Nc4ccccc4OC)c3C2=O)CC1 | -15 | 23µM* | 16µM* | 1% | -1% | 4%
CCCNS(=O)(=O)c1cc2c(cc1Br)CCN2C(=O)CC | 12 | -15% | -8% | 5% | 6% | /
SMILES | IL-1B inflam inh | TDP1 cell CPT | DT40 TDP1 no CPT | HepG2 viability | TGFb inhibitor | TDP1 inh
CN(CC(=O)NCCc1ccc(S(N)(=O)=O)cc1)S(=O)(=O)/C=C/c1ccccc1 | 33 | -21% | -17% | 22% | -13% | 2%
COc1cccc(C2=Nn3c(nnc3-c3cc(OC)cc(OC)c3)SC2)c1 | / | / | / | / | / | 7%
CCOc1ccc(N2C(=O)CS(=O)(=O)C23C(=O)N(Cc2cccc(Cl)c2)c2ccccc23)cc1 (centres undefined) | / | ? | ? | -16% | 3% | 2%
CC(C)C(C)NC(=O)COc1ccc([N+](=O)[O-])cc1Cl (centres undefined) | -8 | 8.2µM* | ? | -13% | -22% | 5%
CCOC(=O)CSc1snnc1C | 7 | 7% | 10% | -1% | 18% | /
CCOc1ccc(Nc2nc(Cc3nnc(SCC(=O)NCc4ccco4)n3CC)cs2)cc1 | 19 | 13µM* | 13µM* | -6% | -11% | 7%
O=C1N=C(N2CCN(c3ccccc3)CC2)S/C1=C\c1cn[nH]c1-c1ccccc1 | -19 | 21µM* | 13µM* | -30% | -8% | -3%
CCOC(=O)C1=CCN(S(=O)(=O)c2ccccc2C)C1c1cccc(F)c1 (centres undefined) | 50 | ? | 16µM* | -26% | ? | /
Nc1c(C(=O)Nc2ccccc2)nnn1-c1ccc2c(c1)OCCO2 | -60* | -8% | ? | 3% | 0% | 0%
CCOc1ccc(-c2nc(N)ncc2-c2ccccc2)c(O)c1 | ? | 21µM* | 15µM* | -16% | 2% | 6%
O=c1[nH]c(Nc2ccccn2)cc2ccccc12 | 24 | ? | ? | -27% | 0% | /
CN1OC[C@@H]2CN(Cc3ccccc3)[C@H](c3cccc(-c4ccc(C#N)cc4)c3)C[C@@H]21 | ? | ? | ? | -30% | 10µM* | /
Cc1ccc(S(=O)(=O)NCC(c2ccc(N(C)C)cc2)N2CCCC2)cc1 (centres undefined) | / | ? | ? | -2% | ? | 6%
O=C(NCc1cccnc1)c1ccc(NS(=O)(=O)c2ccccc2)cc1 | -2 | -17% | -24% | 10% | -27% | 3.5µM*
COC(=O)C1=C(C)N=c2s/c(=C/c3ccoc3)c(=O)n2C1c1ccccc1 (centres undefined) | -1 | 23µM* | ? | -14% | 58% | 0%

Compound activity deposited in PubChem by National Center for Advancing Translational Sciences (NCATS).
